What was measured:
Experiment in all cases: log2 ratio of Biotin-Ahx-Ub-VS probe labelling (fragment/DMSO); higher = less target engagement (more negative = stronger competition), active = hit call of the paper (q ≤ 0.05, log2 ratio ≤ -1)
Conditions in all cases: compound concentration: 200 uM; treatment time: 3 h
OTUD6B = target: T1, OTUD6B (UniProt Q8N6M0)
T1 sequence (whole entry): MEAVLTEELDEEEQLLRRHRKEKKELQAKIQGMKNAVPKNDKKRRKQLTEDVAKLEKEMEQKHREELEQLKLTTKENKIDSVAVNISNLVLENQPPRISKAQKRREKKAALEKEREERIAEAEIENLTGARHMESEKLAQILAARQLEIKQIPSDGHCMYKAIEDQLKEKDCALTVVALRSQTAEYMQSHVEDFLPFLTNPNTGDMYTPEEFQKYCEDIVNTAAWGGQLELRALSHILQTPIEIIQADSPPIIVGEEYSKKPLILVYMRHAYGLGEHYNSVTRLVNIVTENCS
In short: (§1)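 HEK293T lysate (495 µg per sample, in Tris/CHAPS/IGEPAL buffer with protease inhibitors) was exposed in triplicate for 3 h to fragment at 200 µM or to vehicle, then to Biotin-Ahx-Ub-VS at 0.5 µM final for 1 h. Labelled DUBs were enriched on NeutrAvidin, digested with LysC and trypsin, and analysed by diaPASEF LC-MS/MS. Spectronaut label-free quantities were normalised to the global median, and values are average log2 ratios of fragment over vehicle from an unpaired t-test. Only proteins with ≥2 unique peptides were used.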

OTUD7B = target: T2, OTUD7B (UniProt Q6GQQ9)
T2 sequence (whole entry): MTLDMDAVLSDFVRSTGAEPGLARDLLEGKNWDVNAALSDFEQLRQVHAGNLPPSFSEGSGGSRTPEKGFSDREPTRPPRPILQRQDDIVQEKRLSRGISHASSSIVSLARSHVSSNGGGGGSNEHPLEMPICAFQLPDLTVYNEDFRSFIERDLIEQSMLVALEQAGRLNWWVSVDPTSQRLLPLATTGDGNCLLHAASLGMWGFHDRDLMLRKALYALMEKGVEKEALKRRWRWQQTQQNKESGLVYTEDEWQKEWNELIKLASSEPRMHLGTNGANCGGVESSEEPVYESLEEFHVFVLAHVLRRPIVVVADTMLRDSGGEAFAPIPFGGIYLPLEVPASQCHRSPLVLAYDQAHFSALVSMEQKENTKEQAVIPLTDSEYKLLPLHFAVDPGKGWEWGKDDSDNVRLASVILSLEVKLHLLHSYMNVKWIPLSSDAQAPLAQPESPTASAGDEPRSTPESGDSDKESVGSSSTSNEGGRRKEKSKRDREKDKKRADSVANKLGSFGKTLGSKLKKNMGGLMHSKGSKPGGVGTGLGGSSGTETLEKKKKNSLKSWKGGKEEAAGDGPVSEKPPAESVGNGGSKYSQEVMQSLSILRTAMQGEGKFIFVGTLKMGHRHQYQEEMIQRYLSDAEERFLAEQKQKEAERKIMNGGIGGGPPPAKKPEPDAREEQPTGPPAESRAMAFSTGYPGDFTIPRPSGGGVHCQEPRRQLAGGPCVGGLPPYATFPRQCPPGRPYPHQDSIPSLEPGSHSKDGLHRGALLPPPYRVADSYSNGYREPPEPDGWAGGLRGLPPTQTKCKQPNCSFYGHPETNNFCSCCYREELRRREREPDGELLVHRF
In short: as §1

PRPF8 = PRPF8 (UniProt Q6P2Q9)
In short: as §1

PSMD7 = target: T3, PSMD7 (UniProt P51665)
T3 sequence (whole entry): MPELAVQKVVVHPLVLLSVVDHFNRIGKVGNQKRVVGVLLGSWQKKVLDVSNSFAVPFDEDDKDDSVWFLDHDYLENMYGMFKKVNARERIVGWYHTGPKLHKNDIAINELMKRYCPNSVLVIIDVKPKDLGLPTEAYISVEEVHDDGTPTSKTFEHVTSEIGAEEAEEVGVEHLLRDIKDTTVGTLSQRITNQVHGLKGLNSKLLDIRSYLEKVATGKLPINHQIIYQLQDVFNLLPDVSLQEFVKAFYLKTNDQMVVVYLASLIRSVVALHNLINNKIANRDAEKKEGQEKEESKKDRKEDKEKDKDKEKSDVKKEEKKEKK
In short: as §1

UCHL1 = UCHL1 (UniProt P09936)
In short: as §1

UCHL3 = target: T4, UCHL3 (UniProt P15374)
T4 sequence (whole entry): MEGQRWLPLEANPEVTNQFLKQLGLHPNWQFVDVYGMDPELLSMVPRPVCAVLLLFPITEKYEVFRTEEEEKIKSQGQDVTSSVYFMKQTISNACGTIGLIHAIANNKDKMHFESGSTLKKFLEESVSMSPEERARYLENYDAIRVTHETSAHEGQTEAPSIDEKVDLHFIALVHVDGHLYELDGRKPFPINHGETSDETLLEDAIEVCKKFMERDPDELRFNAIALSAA
In short: as §1

UCHL5 = target: T5, UCHL5 (UniProt Q9Y5K5)
T5 sequence (whole entry): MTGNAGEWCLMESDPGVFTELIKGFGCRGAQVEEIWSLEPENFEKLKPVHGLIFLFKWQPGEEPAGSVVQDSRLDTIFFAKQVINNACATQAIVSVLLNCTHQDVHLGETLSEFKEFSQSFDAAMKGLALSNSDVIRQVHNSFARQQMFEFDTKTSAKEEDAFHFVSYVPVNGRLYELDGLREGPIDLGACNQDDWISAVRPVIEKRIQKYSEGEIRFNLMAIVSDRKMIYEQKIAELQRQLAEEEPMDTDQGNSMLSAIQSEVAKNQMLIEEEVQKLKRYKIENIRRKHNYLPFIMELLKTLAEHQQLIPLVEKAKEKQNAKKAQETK
In short: as §1

USP10 = USP10 (UniProt Q14694)
In short: as §1

USP15 = target: T6, USP15 (UniProt Q9Y4E8)
T6 sequence (whole entry): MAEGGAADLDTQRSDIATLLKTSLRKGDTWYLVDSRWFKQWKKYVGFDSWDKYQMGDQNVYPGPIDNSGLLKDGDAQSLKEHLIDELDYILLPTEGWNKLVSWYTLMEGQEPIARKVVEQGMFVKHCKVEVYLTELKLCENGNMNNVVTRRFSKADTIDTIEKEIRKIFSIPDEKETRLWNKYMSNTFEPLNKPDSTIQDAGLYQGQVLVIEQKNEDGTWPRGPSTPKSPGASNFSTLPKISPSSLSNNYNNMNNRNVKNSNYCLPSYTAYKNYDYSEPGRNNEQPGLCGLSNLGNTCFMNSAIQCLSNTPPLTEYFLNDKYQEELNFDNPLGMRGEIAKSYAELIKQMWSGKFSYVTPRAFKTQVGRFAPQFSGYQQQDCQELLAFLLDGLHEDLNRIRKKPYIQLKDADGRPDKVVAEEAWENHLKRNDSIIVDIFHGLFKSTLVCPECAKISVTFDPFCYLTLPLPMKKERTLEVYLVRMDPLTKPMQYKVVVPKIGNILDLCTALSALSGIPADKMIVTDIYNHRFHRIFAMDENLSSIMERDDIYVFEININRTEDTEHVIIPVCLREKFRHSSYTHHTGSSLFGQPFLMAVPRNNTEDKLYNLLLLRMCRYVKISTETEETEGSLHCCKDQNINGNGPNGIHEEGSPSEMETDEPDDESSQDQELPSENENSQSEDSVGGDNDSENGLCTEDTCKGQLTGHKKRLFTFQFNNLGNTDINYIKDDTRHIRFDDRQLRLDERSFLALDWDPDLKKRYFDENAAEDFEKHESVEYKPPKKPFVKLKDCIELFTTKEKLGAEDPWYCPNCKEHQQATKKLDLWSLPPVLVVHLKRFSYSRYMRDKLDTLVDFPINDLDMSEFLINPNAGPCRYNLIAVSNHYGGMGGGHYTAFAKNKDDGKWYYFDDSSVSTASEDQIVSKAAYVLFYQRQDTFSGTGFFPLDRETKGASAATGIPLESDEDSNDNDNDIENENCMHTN
In short: as §1

USP16 = USP16 (UniProt Q9Y5T5)
In short: as §1

Measured: log2 ratio of Biotin-Ahx-Ub-VS probe labelling

USP10, sequence (Q14694 whole entry): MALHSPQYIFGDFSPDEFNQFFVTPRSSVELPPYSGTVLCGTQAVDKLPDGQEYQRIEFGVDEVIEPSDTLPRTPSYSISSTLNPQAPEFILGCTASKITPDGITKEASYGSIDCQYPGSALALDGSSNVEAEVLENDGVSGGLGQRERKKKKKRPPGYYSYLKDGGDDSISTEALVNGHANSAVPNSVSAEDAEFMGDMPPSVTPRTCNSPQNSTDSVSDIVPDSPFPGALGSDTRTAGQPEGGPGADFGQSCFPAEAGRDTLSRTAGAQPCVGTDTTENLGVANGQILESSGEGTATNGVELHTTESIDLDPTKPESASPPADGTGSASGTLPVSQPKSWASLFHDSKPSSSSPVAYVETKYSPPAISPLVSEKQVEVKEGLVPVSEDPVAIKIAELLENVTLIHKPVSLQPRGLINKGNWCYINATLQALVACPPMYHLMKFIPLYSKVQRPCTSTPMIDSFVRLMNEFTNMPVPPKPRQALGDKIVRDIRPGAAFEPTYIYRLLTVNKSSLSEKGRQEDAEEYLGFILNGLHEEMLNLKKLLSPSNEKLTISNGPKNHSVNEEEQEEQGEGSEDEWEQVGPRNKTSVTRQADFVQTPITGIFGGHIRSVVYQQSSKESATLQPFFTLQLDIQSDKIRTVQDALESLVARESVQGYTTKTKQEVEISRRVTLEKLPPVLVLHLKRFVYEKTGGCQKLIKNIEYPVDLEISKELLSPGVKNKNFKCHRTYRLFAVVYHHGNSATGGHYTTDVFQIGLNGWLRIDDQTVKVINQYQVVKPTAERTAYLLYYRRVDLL
USP16, sequence (Q9Y5T5 whole entry, looked up): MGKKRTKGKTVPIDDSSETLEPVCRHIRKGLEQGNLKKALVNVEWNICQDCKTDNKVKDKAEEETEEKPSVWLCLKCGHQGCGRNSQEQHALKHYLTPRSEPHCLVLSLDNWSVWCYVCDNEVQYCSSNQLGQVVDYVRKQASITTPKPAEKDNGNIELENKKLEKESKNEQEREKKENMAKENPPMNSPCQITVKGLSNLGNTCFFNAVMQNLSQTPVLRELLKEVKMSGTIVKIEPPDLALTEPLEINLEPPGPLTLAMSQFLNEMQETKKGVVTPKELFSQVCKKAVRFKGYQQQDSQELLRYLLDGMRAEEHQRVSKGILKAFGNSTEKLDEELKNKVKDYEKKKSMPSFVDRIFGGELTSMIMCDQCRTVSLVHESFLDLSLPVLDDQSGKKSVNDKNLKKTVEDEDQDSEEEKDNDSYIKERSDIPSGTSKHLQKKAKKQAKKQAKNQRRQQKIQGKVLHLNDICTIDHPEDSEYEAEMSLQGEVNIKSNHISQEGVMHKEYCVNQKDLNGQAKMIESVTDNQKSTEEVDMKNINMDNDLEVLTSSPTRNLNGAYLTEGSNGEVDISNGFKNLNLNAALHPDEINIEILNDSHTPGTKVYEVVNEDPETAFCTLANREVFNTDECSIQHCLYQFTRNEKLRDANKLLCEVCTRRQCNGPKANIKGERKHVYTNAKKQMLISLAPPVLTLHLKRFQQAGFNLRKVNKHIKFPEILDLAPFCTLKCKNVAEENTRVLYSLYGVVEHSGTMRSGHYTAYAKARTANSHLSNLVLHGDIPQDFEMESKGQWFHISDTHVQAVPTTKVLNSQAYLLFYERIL
UCHL1, sequence (P09936 whole entry, looked up): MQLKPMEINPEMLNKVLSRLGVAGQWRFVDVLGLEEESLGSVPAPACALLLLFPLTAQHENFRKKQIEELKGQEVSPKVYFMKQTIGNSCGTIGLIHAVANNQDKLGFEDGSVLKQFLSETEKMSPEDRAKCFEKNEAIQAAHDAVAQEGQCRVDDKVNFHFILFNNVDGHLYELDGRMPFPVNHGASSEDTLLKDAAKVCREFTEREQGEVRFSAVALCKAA

O=C(CCl)Nc1nc(-c2cccs2)cs1
active: UCHL1 -1.45 | UCHL5 -2.61
inactive: OTUD6B -0.434 | OTUD7B -0.695 | PRPF8 0.14 | PSMD7 -0.0595 | UCHL3 0.426 | USP10 -0.0951 | USP15 -0.354 | USP16 -0.00927
